Screens from PubChem BioAssay.
An excerpt weighted towards active compounds, which were near 17% of everything screened.
TDP1 cell noCPT: qHTS for Inhibitors of human tyrosyl-DNA phosphodiesterase 1 (TDP1): qHTS in cells in absence of CPT; DT40 Tdp1-/- hTDP1 cells, no CPT, ATP luminescence, 48 h; Potency, µM (top dose mostly 46.2 µM), for the others: top-dose activity change, negative = growth inhibition, most hits filed as inhibitors; 15% of 420,000 active; AID 686978, 2013; also: % is scaled to controls: 0 for no effect and ±100 for the full control effect; nearly all actives have a fitted effect of over 55% in size
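Chicken DT40 Tdp1-/- cells stably complemented with human TDP1 were seeded at 400 cells/well with DMSO in place of 20 nM camptothecin. After compound pinning, cells grew at least 48 hr at 37 °C; viability read by CellTiter-Glo luminescence.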
ClpP mod: qHTS Assay for Activators of ClpP; ATP-dependent Clp protease proteolytic subunit (Bacillus subtilis (strain 168)), P80244; purified B. subtilis ClpP, FRET peptide cleavage, 20 min; Potency, µM (series often up to 57.5 µM), inactives show at the highest dose activity change, negative = active; 1.9% of 340,000 active; AID 651965, 2013; active = well fitted falling curve with a large enough effect; inconclusive = small, poorly fitted or top-dose-only effect; inactive = no such curve, though single readings can be large or run the other way; also: the source files actives as falling curves though it sought activators and does not explain the sign; nearly all actives have a fitted effect of over 65% in size
Target sequence (P80244 whole entry, looked up): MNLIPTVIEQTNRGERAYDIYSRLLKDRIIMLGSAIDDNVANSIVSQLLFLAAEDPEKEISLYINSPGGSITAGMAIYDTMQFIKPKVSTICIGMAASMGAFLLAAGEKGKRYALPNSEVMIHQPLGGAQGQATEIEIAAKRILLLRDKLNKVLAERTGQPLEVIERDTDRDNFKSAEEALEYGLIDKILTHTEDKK
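Purified B. subtilis ClpP, 10 microg/mL final in Tris/HCl pH8 with KCl, BSA, glycerol and Tween-20, cleaved an Abz/nitrotyrosine-quenched decapeptide. Fluorescence (ex 320, em 430) was read at 0 and 20 min at room temperature. Delta was normalized to 5.8 microM ADEP and DMSO/no-enzyme controls.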
TDP1 cell CPT: qHTS for Inhibitors of human tyrosyl-DNA phosphodiesterase 1 (TDP1): qHTS in cells in presence of CPT; Potency, µM (highest dose often 46.2 µM), for inactives: top-dose activity change, negative = growth inhibition, actives largely listed as inhibitors; AID 686979, 2013; chicken DT40 Tdp1-/-;hTDP1 cells + 20 nM CPT, ATP luminescence, 48 h; 12% of 420,000 active; also: % is scaled to controls: 0 for no effect and ±100 for the full control effect; nearly all actives have a fitted effect of over 55% in size
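Chicken DT40 Tdp1-/- cells stably complemented with human TDP1 were seeded at 400 cells/well in medium containing 20 nM camptothecin, exposed to pin-transferred compounds, and grown at 37 °C for at least 48 hr. Viability was read as ATP luminescence.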
TDP1 inh: qHTS Assay for Inhibitors of Tyrosyl-DNA Phosphodiesterase (TDP1); Tyrosyl-DNA phosphodiesterase 1 (Homo sapiens), Q9NUW8; recombinant TDP1, AlphaScreen DNA substrate cleavage; Potency, µM (highest dose often 130 µM), without a hit: at the highest dose activity change, negative = inhibition, usual class: inhibitors; 0.28% of 350,000 active; AID 485290, 2010; also: % is scaled to controls: 0 for no effect and ±100 for the full control effect; nearly all actives have a fitted effect of over 40% in size
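Tdp1 1 nM final; 15 min RT w/ cpd; substrate 15 nM, 5 min; beads 10 ug/ml, 10 min; AlphaScreen read. Neg ctrl: no enzyme.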
* marks the source's active call; other numbers are inactive results; ? = inconclusive; nt = no result given; [ ] = dose if it differs, or a comment. Unless noted, calls follow the shape of the dose curve; as a rule, active = well fitted curve in the direction sought with a large enough effect; inconclusive = small, poorly fitted or top-dose-only effect, or another doubt; inactive = no such curve, though single readings can be large; an effect the other way counts as inactive or inconclusive. Potency is read from the fitted curve at half-maximal effect.

SMILES	TDP1 cell noCPT	ClpP mod	TDP1 cell CPT	TDP1 inh
COCCNC(=O)CSc1nnc(NC(=O)C2CC(=O)N(c3ccccc3OC)C2)s1 (centres undefined)	-19%	-12%	3%	3%
COCCCNC(=O)/C=C/[C@H]1O[C@@H](n2cnc3c(NC(=O)c4ccccc4)ncnc32)[C@H](O)[C@@H]1O	19%	0%	8%	nt
Cc1ccc(C(=O)NC(NCc2ccccc2)C(Cl)(Cl)Cl)cc1 (centres undefined)	-7%	14µM*	3%	5%
C[C@H](N)C(=O)N[C@@H](Cc1ccc(F)cc1)C(=O)N[C@@H](CCCN=C(N)N)C(=O)N[C@@H](CC1CCCCC1)C(=O)N[C@@H](CCCCN=C(N)N)C(=O)N[C@@H](Cc1ccc(O)cc1)C(N)=O	nt	nt	nt	14%
CCOc1ccc(S(=O)(=O)Nc2cccc(C)c2)c2cccnc12	18µM*	1%	12µM*	1%
CCOc1ccc(NS(=O)(=O)c2cc(NC(=O)c3ccc(C)cc3)ccc2Cl)cc1	2.6µM*	-8%	3.7µM*	0%
O=[N+]([O-])/C(C=Nc1ccccc1O)=C\Nc1ccccc1O	16µM*	-1%	8.2µM*	4%
CCc1ccc(CN2CCCC(CCC(=O)N3CCN(c4ccccn4)CC3)C2)o1 (centres undefined)	16µM*	4%	?	nt
N#Cc1nc(Cc2cccc3ccccc23)oc1N1CCN(c2ccccc2)CC1	?	?	?	2%
O=C(Nc1cccc(S(=O)(=O)N2CCCCC2)c1)C1CC(=O)N(c2ccc3c(c2)OCCO3)C1 (centres undefined)	-14%	-1%	?	4%
Cc1ccc(-n2c(C)cc(C(=O)COc3c(CO)cc(F)cc3CO)c2C)cc1C	3.7µM*	-3%	9.2µM*	8%
Cc1csc(NCC(=O)c2c(C)[nH]c3ccccc23)n1	12%	-14%	7%	nt
CCC(C)c1ccccc1NC(=O)C(C)OC(=O)CN1C(=O)NC(C)(C)C1=O (centres undefined)	-2%	-3%	5%	0%
CC(C)OP(=O)(OC(C)C)C1(NS(=O)(=O)c2ccc(Cl)cc2)C=C(Cl)C(=O)C(Cl)=C1	?	1%	?	2%
CC1CCCCC1NC(=O)COC(=O)COc1ccccc1F (centres undefined)	4%	28µM*	-6%	-3%
COc1cccc([C@@H]2Oc3ccc(Br)cc3C(=O)[C@H]2OC(=O)Nc2cc(OC)c(OC)c(OC)c2)c1	nt	nt	nt	6%
Cc1cccc2cc(CN(Cc3ccco3)C(=O)NC3CCCCC3)c(=O)[nH]c12	-29%	?	?	6%
CC(C)NC(=O)N1c2ccccc2Sc2ccccc21	?	-1%	?	nt
CCOC(=O)c1sc(=NC(=O)CCS(=O)(=O)c2ccccc2)n(C)c1C	7%	nt	22%	4%
COc1ccc(CNCC(O)(c2ccccc2)c2ccccc2)cc1OC	13µM*	nt	-73%	3%
CC(C)C(c1nnnn1C(C)(C)C)N1CCN(c2cccc(Cl)c2)CC1 (centres undefined)	13µM*	1%	18µM*	2%
COc1cc(Nc2ncc3c(n2)CCN(Cc2cc(Br)cs2)C3)cc(OC)c1	23µM*	-5%	16µM*	4%
Nc1ccc2nc(-c3cccc(-c4nc5ccc(N)cc5[nH]4)c3)[nH]c2c1	?	nt	5%	nt
CCn1c(C)nc2cc(C(=O)NNS(=O)(=O)c3ccccc3F)ccc21	7%	3.2µM*	-3%	0%
CCOc1ccc(S(=O)(=O)N(C)CC(=O)NCc2ccco2)cc1	4%	nt	-17%	0%
SMILES	TDP1 cell noCPT	ClpP mod	TDP1 cell CPT	TDP1 inh
CCOC(=O)N1CCN(C(=O)c2oc3ccc(S(=O)(=O)N4CCCCCC4)cc3c2C)CC1	13µM*	-1%	15µM*	8%
CCOC(=O)c1c(C)[nH]c(C)c1C(=O)COC(=O)c1ccc(Cl)c(S(=O)(=O)NCc2ccccc2)c1	23µM*	0%	21µM*	9%
CCN(CC)C(=O)CSc1nc(O)c(Cc2ccccc2)c(=O)n1-c1ccccc1C	?	nt	-24%	3%
CSc1nc(N)nc(SCC(=O)C(C)(C)C)c1C#N	23µM*	-1%	?	0%
COc1ccc(C(=O)OCC(=O)NC(=O)NC2CCCC2)c(OC)c1	?	0%	?	3%
COC(=O)c1ccccc1-c1cc(C)cc2c1OC(CNC(=O)c1cc(C)n(C)n1)C2 (centres undefined)	?	nt	8%[9.04 µM]	nt
COc1ccc(F)cc1CN1CCN(c2ncnc3scc(-c4ccccc4)c23)CC1	16µM*	nt	15µM*	8%
Cc1cccc(Cn2c(=O)n(-c3ccc(CC(=O)NCc4ccco4)cc3)c(=O)c3sccc32)c1	15µM*	-1%	26µM*	7%
N#CC(=C1C=CC(=NO)C(Cl)=C1)c1ccc(Cl)cc1	3.7µM*	-6%	4.6µM*	nt
Cc1onc(NC(=O)c2ccc(Cl)cc2Cl)c1Br	10µM*	nt	?	-6%
Cn1c(=NC(=O)CCS(=O)(=O)c2ccccc2)sc2cc(F)ccc21	?	-4%	?	nt
O=C(Nc1ccc(N2CCN(C(=O)c3ccco3)CC2)cc1)c1ccccc1	-6%	nt	3%	1%
O=C(NC(=S)NCC1CCCO1)c1ccc(Cl)cc1Cl (centres undefined)	-3%	1%	-3%	2%
Cc1nc(C)c(-c2csc(Nc3ccc(N)cc3)n2)s1	16µM*	1%	?	nt
Cc1cccc(NC(=O)C[n+]2ccc(N(C)C)cc2)c1	?	-2%	15µM*	6%
CC1CC(=O)N(CC(=O)Nc2ccc(OC(F)(F)F)cc2)c2ccccc2S1 (centres undefined)	nt	2%	nt	6%
CC(=O)Oc1ccc(CC(C(=O)O)N2C(=O)c3ccccc3C2=O)cc1 (centres undefined)	-2%	nt	5%	nt
CCCCCCCCCCCCCCC[C@@H](O)[C@H](CO)NC(C)=O	6%[4.12 µM]	nt	8%[4.12 µM]	9%
O=C(C(=O)N1CCCc2ccccc21)N1CCCc2ccccc21	?	nt	7%	-6%
CC1(C)CC2(CC(c3ccccc3)Oc3cc(O)ccc32)NC(=O)N1 (centres undefined)	nt	nt	nt	-5%
CCn1c(SCC(=O)NC2CCCCC2)nc2ccccc2c1=O	-22%	-1%	7%	0%
C[C@H](CO)N1C[C@H](C)[C@@H](CN(C)CC2CCCCC2)Oc2c(NC(=O)Cc3ccccc3)cccc2C1=O	16µM*	-1%	15µM*	3%
